# Experimental data as given in PubChem BioAssay (NCATS).
# Results filed as inconclusive are left out. Unmarked numbers belong to inactive results. Calls of active or inactive are those of the source. The call rests on the fitted dose curve; in most records, active means well fitted curve in the direction sought with a large enough effect; inconclusive means small, poorly fitted or top-dose-only effect, or another doubt; inactive means no such curve, though single readings can be large; an effect the other way counts as inactive or inconclusive.
# Assay: qHTS of pediatric cancer cell lines to identify multiple opportunities for drug repurposing: Primary screen for Rh18 cells (AID 1347102); further: nearly all actives have a fitted effect of over 65% in size; on activity change, negative = cytotoxic: on the % scale 0 is the no-effect control and ±100 the full control effect
# Details: Rh18 rhabdomyosarcoma viability, CellTiter-Glo luminescence, 48 h; series mostly up to 46 µM; activity change, negative = cytotoxic: at the top concentration
# Procedure, shortened: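 Viability after 48 h compound treatment at 37C, 500-1,000 cells/well, read as ATP luminescence with CellTiter-Glo. Primary screens used 11-point (MIPE, 0.78 nM-46 µM) or 8-point (NPC, 0.59 nM-46 µM) final concentrations; follow-up screens used 11-point dilutions.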
# Potency means the concentration at half of the fitted maximal effect.
SMILES,"activity change, negative = cytotoxic",Potency
Cn1c(=O)c(Oc2ccc(F)cc2F)cc2cnc(NC3CCOCC3)nc21,-19.9%,–
O=C(O)c1nc(=O)[nH]c(=O)[nH]1,-0.182% [at 16.1 µM],–
CCC[C@H](Nc1nc(-c2ccc(NC(=O)NCC)c(OC)c2)ncc1C)c1cccnc1,-24.3%,–
CCCCCCCCCCCCCCCC(=O)O[C@H]1[C@@H](O)[C@@H](O)[C@@H]([C@H](NC(=O)[C@@H]2C[C@@H](CCC)CN2C)[C@H](C)Cl)O[C@@H]1SC,3.04%,–
COc1cc2nc(-c3cc(F)ccc3O)nc(N[C@@H]3CNC[C@@H]3C(C)(C)O)c2cc1OC,–,18.7 µM (active)
C[C@@H]1[C@H](C)CC[C@]2(C(=O)O)CC[C@]3(C)C(=CC[C@@H]4[C@@]5(C)CC[C@H](O)C(C)(C)[C@H]5CC[C@]43C)[C@@H]12,6.45% [at 92.7 µM],–
CC[C@H]1OC(=O)[C@H](C)[C@@H](O[C@H]2C[C@@](C)(OC)[C@@H](O)[C@H](C)O2)[C@H](C)[C@@H](O[C@@H]2O[C@H](C)C[C@H](N(C)C)[C@H]2O)[C@](C)(O)C[C@H](C)C(=NOCOCCOC)[C@H](C)[C@@H](O)[C@]1(C)O,16.6%,–
O=C(NCCCCN1CCOCC1)c1cc2ccccc2o1,15.6%,–
C[C@H]1O[C@@H](n2cc(F)c(=O)[nH]c2=O)[C@H](O)[C@H]1O,7.84%,–
CC(C)N(CCCNC(=O)Nc1ccc(C(C)(C)C)cc1)C[C@H]1O[C@@H](n2cc(Br)c3c(N)ncnc32)[C@H](O)[C@H]1O,–,20.9 µM (active)
CCCCCOC(=O)Nc1nc(=O)n([C@@H]2O[C@H](C)[C@@H](O)C2O)cc1F (some centres undefined),-2.09%,–
O=c1[nH]c(=O)n([C@H]2C[C@@H](O)[C@@H](CO)O2)cc1C(F)(F)F,-6.35%,–
C#C[C@]1(O)CC[C@H]2[C@H]3CCc4cc(OC)ccc4[C@H]3CC[C@@]21C,7.31%,–

# Assay: qHTS of pediatric cancer cell lines to identify multiple opportunities for drug repurposing: Primary screen for OHS-50 cells (AID 1347103); further: nearly all actives have a fitted effect of over 40% in size;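 on activity change, negative = cytotoxic: plate controls were DMSO neutral control for no effect and bortezomib positive control for full effect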
# Details: OHS-50 osteosarcoma viability, CellTiter-Glo luminescence, 48 h; series mostly up to 57.3 µM; activity change, negative = cytotoxic: at the top concentration
# Procedure, shortened: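 Cells (500-1,000/well) rested 5 h, then received compounds for 48 h; metabolically active cells were measured by CellTiter-Glo luminescence. Final concentrations spanned up to 46 µM (MIPE, 11-point) or 0.59 nM-46 µM (NPC, 8-point) in primary screens, 11-point in follow-ups.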
SMILES,Potency,"activity change, negative = cytotoxic"
Cc1ccc(NC(=O)c2ccc(CN3CCN(C)CC3)cc2)cc1Nc1nc(-c2cccnc2)cs1,21.7 µM (active),–
CC(C)CN(C[C@@H](O)[C@H](Cc1ccccc1)NC(=O)O[C@H]1CO[C@H]2OCC[C@H]21)S(=O)(=O)c1ccc(N)cc1,12.2 µM (active),–
CCN(CC)CCCCNc1nc2cc(Cl)c(Cl)cc2nc1-c1ccc(-c2cccs2)s1,19.3 µM (active),–
CCOC(=O)[C@H](CCc1ccccc1)N[C@@H](C)C(=O)N1CCCC1C(=O)O (some centres undefined),–,5.36%
O=c1[nH]nc(OCCCc2ccc(Cl)cc2)c(NCc2cccnc2)c1Br,19.3 µM (active),–
CC(C)C[C@@H](N)[C@H](O)C(=O)N[C@H](C(=O)N[C@H](C(=O)N[C@@H](CC(=O)O)C(=O)O)C(C)C)C(C)C,–,21.4%
O=S(=O)(NCCNCC=Cc1ccc(Br)cc1)c1cccc2cnccc12,7.69 µM (active),–
CC[C@H](NC(=O)[C@H](C)NC)C(=O)N1C[C@@H](O)C[C@H]1Cc1c(-c2[nH]c3cc(F)ccc3c2C[C@H]2C[C@H](O)CN2C(=O)[C@H](CC)NC(=O)[C@H](C)NC)[nH]c2cc(F)ccc12,0.432 µM (active),–
Cc1cccc(Nc2nc(N[C@@H]3CCCC[C@H]3N)ncc2C(N)=O)c1,7.69 µM (active),–
COc1ccc(-c2ccc3ncc4c(c3c2)n(-c2ccc(N3CCNCC3)c(C(F)(F)F)c2)c(=O)n4C)cn1,0.0054 µM (active),–
CN[C@@H]1CN(c2ccc3c(=O)c(C(=O)O)cn(-c4nccs4)c3n2)C[C@@H]1OC,16.8 µM (active),–
O=C(O)c1nc(=O)[nH]c(=O)[nH]1,–,-16.3% [at 19.7 µM]
CCC[C@H](Nc1nc(-c2ccc(NC(=O)NCC)c(OC)c2)ncc1C)c1cccnc1,0.0137 µM (active),–
CCCCCCCCCCCCCCCC(=O)O[C@H]1[C@@H](O)[C@@H](O)[C@@H]([C@H](NC(=O)[C@@H]2C[C@@H](CCC)CN2C)[C@H](C)Cl)O[C@@H]1SC,–,-9.04%
COc1cc2nc(-c3cc(F)ccc3O)nc(N[C@@H]3CNC[C@@H]3C(C)(C)O)c2cc1OC,10.9 µM (active),–
O=C(NCCCCN1CCOCC1)c1cc2ccccc2o1,–,8.08%
Cc1ccc(S(=O)(=O)Nc2nc3ccccc3nc2Nc2ccc3nsnc3c2)cc1,0.0421 µM (active),–
CC(C)(CO)[C@@H](O)C(=O)NCCC(=O)O,–,1.81%
CC(C)CNc1ccnc(NCc2csc(-c3ccccc3)n2)n1,6.11 µM (active),–
FC(F)(F)c1ccc(C=Cc2nc(COc3ccc(CCCCn4ccnn4)cc3)co2)cc1,0.0077 µM (active),–
CC1(C)OC2CC3C4CC(F)C5=CC(=O)C=CC5(C)C4C(O)CC3(C)[C@]2(C(=O)CO)O1 (some centres undefined),–,8.73%
C[C@H]1O[C@@H](n2cc(F)c(=O)[nH]c2=O)[C@H](O)[C@H]1O,–,31.1%
CC(C)N(CCCNC(=O)Nc1ccc(C(C)(C)C)cc1)C[C@H]1O[C@@H](n2cc(Br)c3c(N)ncnc32)[C@H](O)[C@H]1O,24.3 µM (active),–
CCCCCOC(=O)Nc1nc(=O)n([C@@H]2O[C@H](C)[C@@H](O)C2O)cc1F (some centres undefined),–,3.19%
O=c1[nH]c(=O)n([C@H]2C[C@@H](O)[C@@H](CO)O2)cc1C(F)(F)F,17.2 µM (active),–
N#CC(=C1Nc2ccccc2S1)c1ccnc(OCc2ccc(CN3CCOCC3)cc2)n1,0.344 µM (active),–
